# Experimental data from the supplement of paper PMC10338343.
# ± gives the standard deviation.
# System: MILI (PIWIL2) piRISC loaded with L1MC piRNA (26 nt)
# Experiment: pre-steady-state target cleavage rate (min^-1); guide: L1MC piRNA 5'p-UAACUAAAUACUAUGCAAGCUGUAGG; MIWI and MILI are mouse PIWI proteins and EfPiwi is from a freshwater sponge; tags in brackets are library labels; higher = faster piRNA-guided slicing of the target
# Conditions: auxiliary factor: 500 nM mouse GTSF1
# Protocol: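 Cleave-'n-Seq: a library of target RNAs (target site embedded in constant flanks, ACAGCATTCCGCGTTAGTGATATCCG... 5' flank; DNA-blocked outside the site) at 0.1 nM was incubated with 1 nM active mouse MILI or MIWI piRISC (synthetic 5'-monophosphorylated piRNA guide) with or without 500 nM mouse GTSF1 at 33 °C for 1 min to 16 h. Uncleaved targets were sequenced and normalised to non-target controls, and the pooled three trials were fitted to a burst-and-steady-state model to give the pre-steady-state cleavage rate (min^-1; k3 is constrained to at most 1e-4). Sequence is the target site only; target names encode pairing extent (gX:gY) and contiguous / 1-mismatch / 2-mismatch / bulge geometry. Fits with R² ≤ 0 are excluded.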
row,Sequence,pre-steady-state target cleavage rate
1,UCCUGGUACAGCUUGCAUAGUAUAAUGAAA,0.0203 ± 0.0077
2,UCCUGCUACAGCUUGCAUACUAUUUACAAA,0.0741 ± 0.024
3,UCCUGGAACAGCUUGCAUAGUAGUUUAGUUA,0.175 ± 0.013
4,UCCUGGUACAGCUUGCAUAUUAUUUAGUUA,0.0704 ± 0.01
5,UCCUGGAUCUCCUUGCAUAGUAUUUAGUAA,0.203 ± 0.024
6,UCCUGGAUCAGCUUGCAUAGUACUUAGUUA,0.237 ± 0.018
7,UCCUGGAACACCUUGCAUAGUAUUUUGUUA,0.14 ± 0.035
8,UCCUGCUACAGCUUGCAUAGUAUUUACGUUA,0.21 ± 0.023
9,UCCUGGUAUCAGCUUGCAUAGUAUUUAGUUA,0.252 ± 0.026
10,UCCUGGAUCAGGUUGCAUAGUAUUUAGUAA,0.227 ± 0.016
11,UCCUGGAUCAGCCUUGCAUAGUAUUUAGUUA,0.249 ± 0.023
12,UCCUGGUAGAGCUUGCAUAGUAAUUAGUUA,0.177 ± 0.021
13,UCCUGGAACAGCUUGGCAUAGUAUUUAGUUA,0.48 ± 0.097
14,UCCUGGAACGGCUUGCAUAGUAUUUAGUUA,0.259 ± 0.017
15,UCCUGCUACAGCUUGCAUACUAUUUAGAUA,0.0214 ± 0.0094
16,UCCUCCUACAGCUUGGAUAGUUUUUAGUUA,0.0664 ± 0.0092
17,UCCUGGAACAGCUUGCAUAGUAUUUAGAUA,0.137 ± 0.025
18,UCCUCCUACAGCUUGCUAUGUAUUUACAAA,0.00653 ± 0.0036
19,UCCUGCUUCUGCUUGCAUAGUAUUUAGUUA,0.199 ± 0.016
20,UCCUCCUACUGCUUGCAUAGUAUUAAGUUA,0.15 ± 0.018
21,UCCUGCUAUCAGCUUGCAUAGUAUUUAGUUA,0.268 ± 0.022
22,UCCUGCUACAGCUUGCAUAGUAAUUACUUA,0.057 ± 0.017
23,UCCUGCUACUCGUUGCAUAGUAUUUAGUUA,0.242 ± 0.014

# Same assay, conditions: auxiliary factor: none (no GTSF1)
row,Sequence,pre-steady-state target cleavage rate
1,UCCUGGAACAGCUUGCAUAGUAGUUUAGUUA,0.00337 ± 0.0031
2,UCCUGGUACAGCUUGCAUAUUAUUUAGUUA,0.00385 ± 0.0027
3,UCCUGGAUCUCCUUGCAUAGUAUUUAGUAA,0.00367 ± 0.0019
4,UCCUGGAUCAGCUUGCAUAGUACUUAGUUA,0.00683 ± 0.0023
5,UCCUGGAUGUCGAACGUAAGUAAUAAGUUA,< 0.0001
6,UCCUGCUACAGCUUGCAUAGUAUUUACGUUA,0.00615 ± 0.0025
7,UCCUGGUAUCAGCUUGCAUAGUAUUUAGUUA,0.0221 ± 0.0059
8,UCCUGGAUCAGGUUGCAUAGUAUUUAGUAA,0.00858 ± 0.0024
9,UCCUGGAUCAGCCUUGCAUAGUAUUUAGUUA,0.00595 ± 0.0023
10,UCCUGGUAGAGCUUGCAUAGUAAUUAGUUA,0.00729 ± 0.0024
11,UCCUGGAACAGCUUGGCAUAGUAUUUAGUUA,0.00632 ± 0.0027
12,UCCUGGAACGGCUUGCAUAGUAUUUAGUUA,0.0129 ± 0.0024
13,UCCUCCUACAGCUUGGAUAGUUUUUAGUUA,0.00384 ± 0.0019
14,UCCUGCUUCUGCUUGCAUAGUAUUUAGUUA,0.00864 ± 0.0018
15,UCCUCCUACUGCUUGCAUAGUAUUAAGUUA,0.00292 ± 0.0026
16,UCCUGCUAUCAGCUUGCAUAGUAUUUAGUUA,0.00819 ± 0.0029
17,UCCUGCUACUCGUUGCAUAGUAUUUAGUUA,0.0082 ± 0.0022
